Results published in PubChem BioAssay AID504332 (National Center for Advancing Translational Sciences (NCATS), 2011).
Several values for one entry are separate records, joined by “and”; a condition that tells them apart may be missing. Equal values may be shown once. The campaign covered roughly 350,000 compounds. About 31,000 (8.9%) were called active. Another 15% or so got no clear call; they are omitted. Calls follow the shape of the dose curve; as a rule, active = well fitted inhibition curve with a large enough effect; inconclusive = small, poorly fitted or top-dose-only effect; inactive = no such curve, though single readings can be large or run the other way. Many of the other results were omitted from the sample, so actives are more common in it than they were. Where a structure was tested more than once in an assay, its records may differ in their call.

Each molecule was assayed against Histone-lysine N-methyltransferase EHMT2 (Homo sapiens) (UniProt Q96KQ7) (assay: qHTS Assay for Inhibitors of Histone Lysine Methyltransferase G9a). Conditions: G9a H3K9 monomethylation, AlphaScreen, 2 h; series mostly up to 59 µM.
Chain of Histone-lysine N-methyltransferase EHMT2 (Homo sapiens) (Q96KQ7 913-1193 limits assumed): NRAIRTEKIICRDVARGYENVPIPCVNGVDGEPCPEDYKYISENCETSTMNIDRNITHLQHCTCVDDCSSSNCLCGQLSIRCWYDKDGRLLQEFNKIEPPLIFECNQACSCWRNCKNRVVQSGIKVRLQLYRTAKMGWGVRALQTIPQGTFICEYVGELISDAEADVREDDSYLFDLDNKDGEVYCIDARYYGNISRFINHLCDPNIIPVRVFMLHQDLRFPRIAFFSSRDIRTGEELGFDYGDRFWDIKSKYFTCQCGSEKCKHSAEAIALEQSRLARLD
Procedure, shortened: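 Step 1: enzyme (final 20 nM) with compound, 15 min RT. Step 2: substrate peptide 500 nM and SAM 20 uM, 2 h RT. Step 3: anti-H3K9me1 antibody and AlphaScreen beads, 10 min, then plate read.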
% is scaled to controls: 0 for no effect and ±100 for the full control effect; potency is read from the fitted curve at half-maximal effect.
Also: nearly all actives have a fitted effect of over 75% in size.

activity, negative = inhibition, inactive:
CCOc1ccc2nc(NCCNC(=O)C(C)(C)C)c(C)cc2c1 13.8% [at 102 µM]
CCn1c2ccccc2c2cc(NC(=S)N3CCOCC3)ccc21 7.32% [at 12.7 µM]
COc1cc(/C=N/NC(=O)c2ccc(N3CCCC3=O)cc2)ccc1O 65.8% [at 102 µM]
COc1ccc(NS(=O)(=O)c2ccc(NC(=S)NC(=O)CC(C)C)cc2)cc1 -29.8% [at 12.7 µM]
O=C(OCC1OC(Oc2ccc(O)cc2)C(O)C(O)C1O)c1ccccc1 (configuration not stated) 2.48% [at 12.7 µM]
Cc1cccc(C2=N/C(=C/c3cccs3)C(=O)O2)c1 -37.5% [at 102 µM]
O=C(Nc1cccc(NC(=O)N2CCN(c3ccccc3)CC2)c1)N1CCN(c2ccccc2)CC1 -38.9% [at 102 µM]
O=C(NCCCN1CCCC1=O)C(=O)NCC1OCCN1S(=O)(=O)c1ccc(Br)cc1 (configuration not stated) 30.6% [at 102 µM]
COc1ccccc1C(=O)NCCC(=O)NCC(c1ccco1)N1CCCCC1 (configuration not stated) -3.11% [at 102 µM]
COC(=O)c1cc(NC(=O)c2cccnc2)ccc1N1CCOCC1 -2.27% [at 0.501 µM]
O=C(COC(=O)C1(c2ccc(F)cc2)CCCC1)N1CCNC1=O 19.8% [at 12.7 µM]

Potency, inactive and 79.4 µM (active):
CCOC(=O)C1CCN(S(=O)(=O)c2ccc3c(c2)N(C)C(=O)CC(=O)N3C)CC1

Potency, inactive:
O=C(c1ccc(F)cc1)N1CCCC(C(=O)N2CCCCC2)C1 (configuration not stated)
COc1ccc(CNc2nc(-c3ccccc3)nn2C(=O)c2ccccc2OC)cc1
Cc1ccc(-n2ncc(C(=O)N(C)Cc3ccccc3)c2-n2cccc2)cc1
O=C(Nc1cccc(F)c1)NC1CCCc2ccccc21 (configuration not stated)
Cc1cc(Cl)c2oc(C(=O)NC(C)c3ccncn3)c(C)c2c1 (configuration not stated)
COCCNC(=S)N(Cc1cccnc1)Cc1ccc(OC)c(OC)c1
COCCNC(=O)C(c1ccc(C)o1)N(Cc1ccccc1)C(=O)Cn1nnc2ccccc21 (configuration not stated)
COc1cc(C(=O)N2CCC(c3ccncc3)CC2)cc(OC)c1OC
CC(=O)N1CCc2cc(S(=O)(=O)NC(Cc3ccccc3)C(=O)NCc3ccc(C)cc3)ccc21 (configuration not stated)
Cc1ccc(-n2c(C)cc(/C=N/Nc3ccc([N+](=O)[O-])cn3)c2C)c(C)c1
Cn1c(S(=O)(=O)O)nc2ccccc21
O=C(CN1C(=O)c2cccnc2Oc2ccc(Cl)cc21)NCCc1ccccc1
COc1ccc(C2CC(c3ccccc3)=NN2C(=O)COC(=O)COc2ccccc2)cc1 (configuration not stated)
O=C1N/C(=N\N=C\c2ccco2)SC1Cc1ccc(F)cc1 (configuration not stated)
COCC1CCN(C(=O)C2CCC(=O)N(CC3CCCCC3)C2)CC1 (configuration not stated)
COc1cc2ccccc2cc1C(=O)Nc1ccccc1C
CN(CC(=O)NCc1cccnc1)S(=O)(=O)c1cc(Cl)ccc1Cl
O=C(Nc1c(-c2ccc(F)cc2)nc2ccccn12)c1cccc(F)c1
Cc1ccc(-n2nc3cc(Cl)c(NC(=O)c4ccco4)cc3n2)cc1
O=C(CN1CCN(c2ccccn2)CC1)Nc1ccc(Br)cc1
COc1ccc(OC)c(CNC(=O)CN2C(=O)CCn3nc(-c4cn(C)c5ccccc45)cc32)c1
COc1ccc(NC(=O)Nc2cccc3cccnc23)cc1
CCCNC(=O)C1CCN(c2nc3ccc(C)cc3[nH]2)CC1
Cc1ccc(S(=O)(=O)N2CCN(Cc3cccc(C)c3O)CC2)cc1
O=C(Nc1ccn(Cc2ccccc2)n1)c1cccc(F)c1
O=C(O)CCC(=O)Nc1ccc(N2CCOCC2)cc1
CC(=O)N1CCSc2ccc(S(=O)(=O)N3CCC(C)CC3)cc21
COc1cccc(CNC(=O)Cc2csc3nc(-c4ccccc4)cn23)c1
CCCCCN(C(=O)CCC(=O)OCCOc1ccc(OC)cc1)c1c(N)n(CCCC)c(=O)[nH]c1=O
COC(=O)c1ccccc1NS(=O)(=O)c1ccc2c(c1)CCCN2C(C)=O
OCCN1CCN(c2nnc(-c3ccccc3)c3ccccc23)CC1
CN1C2CCC1CC(NC(=O)c1ccc([N+](=O)[O-])cc1)C2 (configuration not stated)
COc1ccc(C23NCCN2C(=O)c2ccccc23)cc1 (configuration not stated)

Potency, active:
Cc1nc2cc(NCc3cccs3)ccc2n1C 7.94 µM
CN(C)NC(=O)C(NC(=O)c1ccc(N)cc1)C12CC3CC(CC(C3)C1)C2 (configuration not stated) 44.7 µM
Fc1ccccc1/C=C1\CCCC2=C1Nc1ncnn1C2c1ccccc1F (configuration not stated) 35.5 µM
C/C(=N\NS(=O)(=O)c1cccc([N+](=O)[O-])c1)c1cc2ccccc2o1 12.6 µM
CCS(=O)(=O)C1=NSC2=NC(=O)/C(=C\c3ccc(OS(=O)(=O)c4ccccc4)cc3)C(=N)N21 39.8 µM
O=C(/C=C/Nc1ccc(S(=O)(=O)Nc2cnc3ccccc3n2)cc1)c1cccnc1 70.8 µM
CCn1c(SC)nc(O)c(C(c2ccc(OC)c(O)c2)c2c(O)nc(SC)n(CC)c2=O)c1=O 10 µM
COCCn1c(C)cc(C(=O)COC(=O)/C=C/c2cccc(OC)c2)c1C 44.7 µM
OCCn1c(-c2ccccc2)csc1=Nc1ccccc1 44.7 µM
CCOC(=O)C1=C(c2ccc(OC)cc2)C(=O)c2ccccc2C1=O 31.6 µM
Cc1cccc(C(=O)NCC(=O)OCC(=O)N2CC3(C)CC2CC(C)(C)C3)c1 (configuration not stated) 6.31 µM
CN(C)CCCN(C(=O)c1ccc(S(=O)(=O)N2CCCCCC2)cc1)c1nc2cc3c(cc2s1)OCCO3 44.7 µM
